These results are taken from PubChem BioAssay (Tox21).

SMILES strings stand for the structures. Values without a mark were called inactive. The source made the active and inactive calls. Calls follow the shape of the dose curve; as a rule, active = well fitted curve in the direction sought with a large enough effect in the repeat runs; inconclusive = weak or mixed curves; inactive = flat fitted curve, though single readings scatter.
% is scaled to controls: 0 for no effect and ±100 for the full control effect.

The experiment is described as follows: qHTS assay to test for compound auto fluorescence at 535 nm (green) in HEK293 cell free culture (AID 720682). The conditions noted are these: cell-free medium, green autofluorescence 485/535 nm, hits give high values; series mostly up to 91.3 µM; activity change: at the top concentration. An excerpt: U.S. Tox21 Program National Center for Advancing Translational Sciences [NCATS] NIH Chemical Genomics Center [NCGC] U.S. Environmental Protection Agency [EPA] National Institutes of Environmental Health Sciences [NIEHS] National Toxicology Program [NTP] U.S. Food and Drug Administration [FDA] Tox21 Assay Overview: Compound auto fluorescence often interferes with screening of the compound library against various biological targets and signaling pathways. Some of these compounds may have fluorophoric properties. Such properties may interfere with the assay outputs resulting in false positives and/or negatives. To decrease such complications and ensure the compound activities are relevant in terms of biological response, the Tox21 10K compound library was screened for auto fluorescence. From the fluorophores used as reporter signals in our screening assays, the auto fluorescence equivalencies of compounds against three fluorophores have been evaluated: Triamterene, Fluorescein and Rose Bengal sodium for blue, green and red fluorescence, respectively. The fluorescence intensities were measured using Excitation/Emission wavelengths at 405/460nm, 485/535nm and 540/590nm for blue, green and red labels, respectively. This assay includes the green fluorescence data.
Tox21 Assay Protocol Summary: 5 uL of culture medium (DMEM containing 10% FBS) per well was dispensed into black wall/clear bottom 1536-well plates using a Multidrop Combi Dispenser (ThermoFisher Scientific, Waltham, MA). After 23 nL compound or DMSO vehicle was transferred into assay plate by a pintool work station (Kalypsys, San Diego, CA), fluorescence intensities in the assay plates were measured by an Envision (PerkinElmer, Shelton, CT) plate reader using three labels for measuring blue, green and red fluorescence at […] 460, 535 and 590nm respectively.
In general terms: qHTS replaces the single test concentration by a dilution series.
Take `c1csc(SSc2cccs2)c1`: the “activity change” value was -0.0392%.

`C=C(C)CCCC(C)CCO` (stereo not given): the “activity change” value was 0.0256%.

In the case of `CC(=O)Nc1cc(S(=O)(=O)O)cc2cc(S(=O)(=O)O)c(N=Nc3ccccc3)c(O)c12`, the “activity change” value was -0.0666%.

On to `Cc1cccc(O)c1N`, for which the “activity change” value is -0.0317%.

Turning to `CC(C)c1nc(CN(C)C(=O)N[C@H](C(=O)N[C@@H](Cc2ccccc2)C[C@H](O)[C@H](Cc2ccccc2)NC(=O)OCc2cncs2)C(C)C)cs1`, the molecule was classed as inactive.

Turning to `COc1ccccc1N1CCN(CC(O)COc2cccc3ccccc23)CC1` (stereo not given), the “activity change” value is 0.025% [at 46 µM].

On to `Cc1ccco1`, for which the “activity change” value is 0.0412%.

Regarding `CC(C)Nc1cccnc1N1CCN(C(=O)c2cc3cc(NS(C)(=O)=O)ccc3[nH]2)CC1`, the “activity change” value is -0.173% [at 46 µM].

Regarding `O=c1[nH]c2ccc(Cl)cc2o1`, the “activity change” value is 0.0123%.

With `CCOC(=O)c1ccc(I)cc1`, the “activity change” value was 0.0292%.

On to `C=C/C(C)=C/C/C=C(\C)CCC=C(C)C`, for which the “activity change” value was -0.0021%.

For `CC1(C)[C@@H](OC(=O)CCC(=O)O)CC[C@]2(C)[C@H]3C(=O)C=C4[C@@H]5C[C@@](C)(C(=O)O)CC[C@]5(C)CC[C@@]4(C)[C@]3(C)CC[C@@H]12`, the activity change is -0.0002% [at 18.6 µM].

Turning to `Cc1cscn1`, the “activity change” value was -0.0377%.

In the case of `CN1C(=O)N(c2ccccc2Br)Cc2cnc(Nc3ccc4c(c3)OCC(CO)O4)nc21` (stereo not given), the “activity change” value was -0.0562%.

As to `O=C(CCCN1CC=C(n2c(=O)[nH]c3ccccc32)CC1)c1ccc(F)cc1`, the “activity change” value is 0.0064% [at 46 µM].

Regarding `O=C(Nc1cccc2c(=O)cc(-c3nn[nH]n3)oc12)c1ccc(OCCCCc2ccccc2)cc1`, the “activity change” value was 0.0414% [at 46 µM].

Take `CC(C)(C)C(=O)C(=O)O`: the “activity change” value was -0.009%.

On to `CCN(CC)CCNC(=O)COc1ccc(OC)cc1`, for which the “activity change” value is 0.0658% [at 46 µM].

With `Cc1cc(C)c(N)cc1C`, the “activity change” value is 0.0534%.

For the molecule `CCOC(=O)c1ccc(C#Cc2ccc3c(c2)C(C)(C)CCS3)nc1`, the “activity change” value was 0.0599% [at 46 µM].

In the case of `c1cc(N(CC2CO2)CC2CO2)ccc1Cc1ccc(N(CC2CO2)CC2CO2)cc1` (stereo not given), the “activity change” value was 0.0828%.

For the molecule `CC(C)COCC(CN(Cc1ccccc1)c1ccccc1)N1CCCC1` (stereo not given), the “activity change” value is -0.0284% [at 46 µM].

Take `NCCNCCO`: the “activity change” value was 0.144% [at 95.7 µM].

`CCCCN1CCCC1C(=O)Nc1c(C)cc(C)cc1C` (stereo not given): the “activity change” value is -0.0933% [at 46 µM].

Take `Oc1cccc(Nc2ccccc2)c1`: the “activity change” value is -0.0689% [at 95.7 µM].

As for `CC[N+](CC)(CCNC(=O)C(=O)NCC[N+](CC)(CC)Cc1ccccc1Cl)Cc1ccccc1Cl`, the “activity change” value is 0.155% [at 46 µM].

`Cc1ccccc1N=C(N)Nc1ccccc1C`: the “activity change” value is -0.0105%.

Take `O=[N+]([O-])c1cc(C2CCCCC2)c(O)c([N+](=O)[O-])c1`: the “activity change” value was -0.058%.

For the molecule `O=C(O)CCCCCCCCCCCBr`, the “activity change” value was 0.0209%.

For `C1COC1`, the “activity change” value is 0.0646%.

For `CCOc1ccccc1O[C@H](c1ccccc1)[C@H]1CNCCO1`, the “activity change” value was 0.02% [at 46 µM].

`O=C(O)C[C@H](NC(=O)OCc1ccccc1)C(=O)O`: the “activity change” value was -0.023%.

As for `C/C=C(/C(=C/C)c1ccc(O)cc1)c1ccc(O)cc1`, the activity change was -0.004% [at 18.6 µM].

`C=C1c2cccc(O)c2C(O)=C2C(=O)[C@]3(O)C(O)=C(C(N)=O)C(=O)[C@@H](N(C)C)[C@@H]3[C@@H](O)[C@H]12`: the activity change is -0.0974% [at 18.6 µM].

Turning to `N#[N+]c1ccc2c(S(=O)(=O)[O-])cccc2c1O`, the “activity change” value is -0.137%.

On to `C=C(C)C(=O)OCCCCCCCCCCCCC`, for which the “activity change” value is 0.02%.

For `CCOC(=O)[C@H](CCc1ccccc1)N[C@@H](C)C(=O)N(CC(=O)O)C1Cc2ccccc2C1`, the “activity change” value was 0.0989% [at 46 µM].

On to `O=c1cc(-c2ccccc2)oc2ccc3ccccc3c12`, for which the “activity change” value was 0.0725%.

Consider `CN(C)CCC=C1c2ccccc2C=Cc2ccccc21`, for which the “activity change” value is -0.0779% [at 46 µM].

As for `CCn1cc(C(=O)O)c(=O)c2cc(F)c(N3CCNCC3)cc21`, the outcome was inactive.
